# Data from PubChem BioAssay AID651593 (National Center for Advancing Translational Sciences (NCATS), 2012).
# The whole screen tested about 1,100 compounds, of which about 860 (78%) were called active. About 19% were inconclusive and are not listed. The call rests on the fitted dose curve; in most records, active means well fitted activation curve with a large enough effect; inconclusive means small, poorly fitted or top-dose-only effect; inactive means flat fitted curve, though single readings scatter. So high a share suggests a set chosen from earlier hits. This is one part of the list.
# Assay: qHTS of Nrf2 Activators: Hit Validation in Primary Assay; further: nearly all actives have a fitted effect of over 70% in size
# Settings: Nrf2/ARE reporter cell assay; Potency: activation; series mostly up to 46.1 µM
# Procedure, shortened: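 Luminescence from Steady-Glo lysis reagent, read after 30 min, reported ARE-luciferase activity in AREc32_fluc stable cells. Compounds were tested at several concentrations, incubated 24 h at 37 °C with 5% CO2 following overnight seeding.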
# Potency means the concentration at half of the fitted maximal effect.
row,SMILES,Potency
1,O=C1c2ccccc2C(=O)c2c(Nc3ccc(CCO)cc3)ccc(O)c21,2.31 µM (active)
2,COc1ccc(N2C(=O)/C(=C\c3ccco3)N=C2SCC(N)=O)cc1Cl,1.64 µM (active)
3,Clc1cc(-c2ccccc2)nc(-c2ccccc2)n1,5.8 µM (active)
4,COc1cc(OC)c(OC)cc1/C=C1/Cc2ccccc2C1=O,8.2 µM (active)
5,COc1ccc(Cl)cc1C(=O)NC(=S)Nc1nc(C)cc(C)n1,inactive
6,C/C(=N\Nc1ccc(F)cc1F)c1ccc(Br)s1,16.4 µM (active)
7,Cc1nc(NC(=O)c2ccc(Br)o2)ccc1Br,9.2 µM (active)
8,[O-][n+]1onc2c1CCc1c-2nn(-c2ccccc2Cl)[n+]1[O-],0.92 µM (active)
9,CC(C)OC(=O)c1cn(-c2ccccc2)nc1-c1ccco1,6.51 µM (active)
10,CCCNc1ccc(-c2nc(-c3ccco3)no2)cc1[N+](=O)[O-],2.31 µM (active)
11,O=C(/C=C/c1cccs1)c1ccco1,20.6 µM (active)
12,Clc1nc2sccn2c1/C=N/n1cnc2ccccc21,2.59 µM (active)
13,O=C1Nc2ccccc2SC1=Cc1ccccc1,2.91 µM (active)
14,CS(=O)(=O)Nc1ccc(C(=O)Nc2cccc([N+](=O)[O-])c2)cc1,7.31 µM (active)
15,O=c1oc2ccc(Cl)cc2nc1/C=C(\O)c1cccs1,14.6 µM (active)
16,Nc1c(Cl)c(Cl)nc(C(=O)N/N=C/c2ccco2)c1Cl,2.59 µM (active)
17,Cc1ccc(C)c(-c2nnc(NC(=O)c3ccc([N+](=O)[O-])o3)o2)c1,2.91 µM (active)
18,Fc1ccccc1-c1nc(-c2ccc(Cl)cc2)no1,3.26 µM (active)
19,COc1ccc(C)c2sc(NC(=O)CCS(=O)(=O)c3ccccc3)nc12,4.11 µM (active)
20,O=C(Nc1ccc2nsnc2c1)c1cccs1,6.51 µM (active)
21,O=C(Nc1cccn2ncnc12)c1cccc(C(F)(F)F)c1,18.4 µM (active)
22,CC(C)(C)c1csc(NC(=O)CCS(=O)(=O)c2ccc(F)cc2)n1,20.6 µM (active)

row,SMILES,Potency
1,COC(=O)c1cc2nc(-c3ccccc3)cc(C(F)(F)F)n2n1,6.51 µM (active)
2,Nc1ccccc1C=C1Cc2ccccc2C1=O,3.66 µM (active)
3,O=C(CNC(=S)NC(=O)c1ccccc1Br)c1ccccc1,inactive
4,Fc1ccc2nc(Nc3nc4c(F)cc(F)cc4s3)sc2c1,2.31 µM (active)
5,O=C(Nc1cccc([N+](=O)[O-])c1)c1[nH]ncc1Cl,5.8 µM (active)
6,CC1CCc2c(cc(-c3ccccc3)n2-c2ccc(C(=O)NC(C)C)cc2)C1 (stereo unspecified),23.1 µM (active)
7,COc1ccc([N+](=O)[O-])cc1C1NN=C(c2ccccc2O)S1 (stereo unspecified),2.91 µM (active)
8,O=c1oc(CCCO)cc2ccc(C#Cc3ccsc3)cc12,2.31 µM (active)
9,CC(C)c1ccc(NC(=O)c2cc(Br)ccc2Br)cc1,5.8 µM (active)
10,CC1CN(c2sc(S(C)(=O)=O)nc2S(=O)(=O)c2ccc(Cl)cc2)CC(C)O1 (stereo unspecified),6.51 µM (active)
11,O=C(CSc1nnc(-c2ccco2)c(-c2ccco2)n1)c1ccccc1,5.17 µM (active)
12,Cc1cc(N/N=C/c2c(O)ccc3ccccc23)nc(-c2ccccc2O)n1,inactive
13,COC(=O)c1ccc2nc(-c3cccc(Br)c3)c(CC3CCCCC3)n2c1,13 µM (active)
14,Cc1ccc(S(=O)(=O)c2nc(S(C)(=O)=O)sc2N2CC(C)OC(C)C2)cc1 (stereo unspecified),18.4 µM (active)
15,COC(=O)c1sccc1NC(=O)c1ccc(OC)c(OC)c1,4.61 µM (active)
16,COC(=O)c1sccc1NC(=O)c1ccccc1,20.6 µM (active)
17,Cc1cc(C)c(-n2c(SCCS(=O)(=O)c3ccc(F)cc3)n[nH]c2=O)c(C)c1,20.6 µM (active)
18,O=C(c1ccco1)c1cc2c(ccc3ccccc32)oc1=O,9.2 µM (active)
19,Cc1cccc(NC(=S)NC(=O)c2cccs2)n1,8.2 µM (active)
20,O=C(CN1CCCCC1)Nc1nnc(-c2ccccc2)s1,5.8 µM (active)
21,COC(=O)c1sccc1NC(=O)c1ccccc1F,18.4 µM (active)
22,O=C(Nc1cc(-c2nc3ncccc3o2)ccc1Cl)c1ccco1,3.66 µM (active)

row,SMILES,Potency
1,O=Cc1c(NCc2ccco2)nc2ccccn2c1=O,1.64 µM (active)
2,Cc1ccc(Cc2c(-c3ccco3)nc3c(C)cc(Br)cn23)cc1,20.6 µM (active)
3,Cc1cc(NC(=O)C2CCCC2)nc2c1c(=O)oc1ccccc12,2.31 µM (active)
4,CC(/C=N/n1c(-c2ccncc2)n[nH]c1=S)=C\c1ccco1,2.59 µM (active)
5,Clc1ccc(-c2nnc(-c3cccc4ccccc34)o2)cc1,1.84 µM (active)
6,COC(=O)c1sccc1NC(=O)c1cccc(F)c1,18.4 µM (active)
7,O=C(CSc1cccc[n+]1[O-])Nc1cc([N+](=O)[O-])ccc1Cl,20.6 µM (active)
8,Cc1csc(NC(=S)NC(=O)c2ccccc2)n1,11.6 µM (active)
9,CN(N=Cc1ccccc1O)c1ccc2ccccc2n1,2.91 µM (active)
10,CC(/C=N/Nc1nnc2c(n1)[nH]c1ccccc12)=C\c1ccco1,10.3 µM (active)
11,O=C(N/N=C/C=C/c1ccco1)c1cccc([N+](=O)[O-])c1,0.366 µM (active)
12,Cc1sc(NC(=S)NC(=O)c2ccccc2)c(C#N)c1C,inactive
13,CC(C)N(C(=O)COC(=O)c1ccccc1C(=O)c1ccc(Cl)c([N+](=O)[O-])c1)C(C)C,18.4 µM (active)
14,c1ccc(C2=Nn3c(nnc3-c3ccco3)SC2)cc1,1.84 µM (active)
15,N#C/C(=C\c1ccccc1)c1ccccn1,13 µM (active)
16,S=c1[nH]nc(-c2ccco2)n1/N=C/c1cccc(Cl)c1Cl,10.3 µM (active)
17,O=C(Nc1cc(Br)ccc1O)c1cnn2c(C(F)F)cc(C3CC3)nc12,3.26 µM (active)
18,O=C(Nc1nc2ccsc2c(=O)s1)c1ccco1,1.3 µM (active)
19,O=C(CCN1C(=O)c2cccc3cccc(c23)C1=O)Nc1ccon1,4.61 µM (active)
20,COc1cc(/C=N/Nc2ccccn2)cc(OC)c1O,5.8 µM (active)
21,COc1cccc(NC(=O)c2nn(C)cc2Br)c1,16.4 µM (active)
22,COC(=O)c1c(NC(=O)/C=C/C(=O)O)sc(C)c1-c1ccc(C(C)C)cc1,10.3 µM (active)

row,SMILES,Potency
1,Cc1cc(C)n2nc(-c3ccc(F)cc3)cc2n1,20.6 µM (active)
2,COC(=O)c1sccc1NC(=O)c1cccc(Cl)c1,20.6 µM (active)
3,CCSc1ncc(Cl)c(C(=O)Nc2ccccc2)n1,4.61 µM (active)
4,COc1ccc(Cl)cc1C(=O)O/N=C(\N)c1ccncc1,6.51 µM (active)
5,O=C(Nc1cc(-c2nc3ncccc3o2)ccc1Cl)c1cccs1,4.11 µM (active)
6,Cc1ccc2nc(N(CCN(C)C)C(=O)/C=C/c3cccs3)sc2c1,4.61 µM (active)
7,Fc1ccc2nncc(SCc3ccccc3Cl)c2c1,2.06 µM (active)
8,COc1ccccc1NC(=O)c1cnc(SCC(=O)NCCc2ccccc2)n(C)c1=O,3.66 µM (active)
9,COc1cc(OC)cc(C(=O)O/N=C(\N)c2cccc(C)c2)c1,inactive
10,C[n+]1c2n(c3ccccc31)N=C(c1ccccc1)CS2,2.91 µM (active)
11,O=C(CC(=O)c1ccccc1O)c1cccc(F)c1,4.61 µM (active)
12,O=C(/C=C/c1ccco1)Nc1ccccc1N1CCCCC1,1.16 µM (active)
13,COc1ccc(OC)c(/C=C2\SC(=S)N(Cc3cccnc3)C2=O)c1,5.17 µM (active)
14,O=C(NNC(=O)c1sccc1-n1cccc1)c1cccc(Cl)c1,2.59 µM (active)
15,N#Cc1ccccc1N/C=C/C(=O)c1ccc(Cl)cc1,2.31 µM (active)
16,Clc1cccc(Cc2c(-c3ccccc3)nc3c4ccccc4ccn23)c1,11.6 µM (active)
17,CN(Cc1ccccc1)C(=O)c1ccc([N+](=O)[O-])o1,16.4 µM (active)
18,COC(=O)C1=C(C)N(C)C(=O)/C1=C\c1ccco1,2.06 µM (active)
19,O=C(CSc1ncnc2c1oc1ccccc12)NCc1ccco1,13 µM (active)
20,FC(F)(F)c1cc(-c2cccs2)nc2cc(-c3cccs3)nn12,2.91 µM (active)
21,c1coc(CNc2ncnc3c2oc2ccccc23)c1,3.66 µM (active)
22,Cc1[nH]c2ccccc2c1N=Nc1ccccc1F,4.11 µM (active)

row,SMILES,Potency
1,CCn1c(=NC(=O)c2ccco2)sc2cccc(F)c21,1.3 µM (active)
2,CCOC(=O)c1sc(NC(=O)c2ccccc2F)c(C(N)=O)c1C,2.31 µM (active)
3,O=C(Nc1cc(Cl)ccc1-n1cncn1)c1ccco1,10.3 µM (active)
4,CSc1ccccc1NC(=O)COC(=O)/C=C/c1ccco1,1.16 µM (active)
5,N#C/C(=C\c1c(Oc2ccc(Cl)cc2)nc2ccccn2c1=O)C(=O)NC1CCS(=O)(=O)C1 (stereo unspecified),2.06 µM (active)
6,O=[N+]([O-])c1cccc2ccc(/C=C/c3ccc(Cl)cc3)nc12,1.16 µM (active)
7,CC(=O)Oc1c(-c2ccco2)oc2ccccc2c1=O,0.651 µM (active)
8,O=C1c2cccc3cccc(c23)C(=O)N1Cc1ccco1,5.17 µM (active)
9,Cc1cc(=O)oc2c(C(=O)/C=C/c3ccccc3)c(O)ccc12,2.59 µM (active)
10,COc1ccc(Cl)cc1-c1nc(-c2ccncc2)no1,4.61 µM (active)
11,O=C(Nc1ccc2ccccc2c1)c1ccc(Br)o1,2.91 µM (active)
12,Cc1cc(=O)oc2c(C(=O)/C=C\c3cccs3)c(O)ccc12,9.2 µM (active)
13,CC1(C)C2C/C(=N\O)C(C)(/[N+]([O-])=C/c3cccc([N+](=O)[O-])c3)CC21 (stereo unspecified),20.6 µM (active)
14,Cn1c(/C(C#N)=C(\O)c2cc(Cl)sc2Cl)nc2ccccc21,2.31 µM (active)
15,CCOC(=O)c1ccc(NC(=O)c2nc(S(=O)(=O)Cc3ccccc3)ncc2Cl)cc1,3.66 µM (active)
16,Cc1noc(C(=O)Nc2cc(Cl)ccc2O)c1Cl,2.91 µM (active)
17,Cc1cc(O)c(NC(=O)c2cc([N+](=O)[O-])ccc2Cl)cc1C,2.31 µM (active)
18,C#CCSc1nnc(-c2sc3ccccc3c2Cl)o1,2.59 µM (active)
